Bioassay records as filed in PubChem BioAssay.
VACV Venus inh – vaccinia inhibition (Venus reporter); AID 720580; Potency, µM (series often up to 36.5 µM), without a hit: top-dose activity change, negative = inhibition, usual class: inhibitors; Vaccinia virus Venus reporter expression, fluorescence; 0.46% of 330,000 active; calls by dose curve; tested in A549 cells; further: on the % scale 0 is the no-effect control and ±100 the full control effect; nearly all actives have a fitted effect of over 30% in size
Pf growth 48h – inhibits P. falciparum growth in the first generation, 48 h; P. falciparum luciferase growth in erythrocytes, 48 h; Potency, µM (top dose mostly 28.7 µM), for inactives: top-dose activity change, negative = inhibition, most hits filed as inhibitors; 5.9% of 310,000 active; AID 504832; further: on the % scale 0 is the no-effect control and ±100 the full control effect
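Luminescence readout; reporter = integrated firefly luciferase in P. falciparum. RBC culture at 2% hematocrit, 0.1% parasitemia final, 37 C/5% CO2; decreased signal taken as growth inhibition.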
VACV mCherry inh – vaccinia inhibition (mCherry reporter) | 0.63% of 310,000 active | Potency, µM (highest dose often 36.5 µM), without a hit: at the top dose activity change, negative = inhibition, most hits filed as inhibitors | AID 720579 | Vaccinia virus mCherry reporter infection, fluorescence; calls by dose curve; tested in A549 cells; further: on the % scale 0 is the no-effect control and ±100 the full control effect; nearly all actives have a fitted effect of over 35% in size
NS1 function inh – blocks influenza NS1 protein function | AID 2326 | 0.4% of 270,000 active | Potency, µM (doses to about 46.1 µM), for the others: top-dose activity, positive = more growth; calls by dose curve; further: actives are rising curves; nearly all actives have a fitted effect of over 50% in size
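Recovery from NS1-induced slow growth read by OD600 in budding yeast switched to galactose assay medium (pH 6.0, -URA) at 1:100 dilution. Compound 23 nl per well; the matching strain lacking NS1 serves as control.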
Pf growth 96h – P. falciparum growth inhibition at 96 hour, primary screen for plastid delayed-death inhibitors | 6.9% of 320,000 active | Potency, µM (doses to about 28.7 µM), inactives show at the top dose activity change, negative = inhibition, hits mostly inhibitors | P. falciparum luciferase reporter growth, 96 h; further: on the % scale 0 is the no-effect control and ±100 the full control effect
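Parasite growth measured via integrated firefly luciferase reporter in P. falciparum. Infected erythrocytes at 2% hematocrit, 0.05% parasitemia final were treated 96 hours at 37 C under 5% CO2, and luminescence was read.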
HCV inhibitor – inhibitors of hepatitis C virus infection | Huh7.5.1 HCVcc-Cre infection, luciferase reporter, 44 h | Potency, µM (series often up to 41.8 µM), for inactives: at the highest dose activity change, negative = inhibition, usual class: inhibitors | 3.4% of 340,000 active | AID 651820; further: on the % scale 0 is the no-effect control and ±100 the full control effect
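Whole-lifecycle infectious HCVcc-Cre system; cells 1,000/well, compound then virus (~0.5 moi) added 4 h after plating, 44 h culture. Luciferase read 15 sec following 15 min substrate incubation, room temp.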
* hit, by the source's call; [ ] = another dose, or the depositor's remark. A selection: hits, their analogues and other compounds. The true share with any hit is near 11%. Unless noted, the call rests on the fitted dose curve; in most records, active means well fitted inhibition curve with a large enough effect; inconclusive means small, poorly fitted or top-dose-only effect, or another doubt; inactive means no such curve, though single readings can be large or run the other way. Potency means the concentration at half of the fitted maximal effect.

How did CC(C)(O)/C=C/C(=O)[C@](C)(O)C1[C@H](O)C[C@@]2(C)C3CC=C4C(C[C@H](O)[C@@H](O)C4(C)C)[C@]3(C)C(=O)C[C@]12C (stereo not given in full) do in these assays?
VACV Venus inh: 1.6µM*; VACV mCherry inh: inconclusive; HCV inhibitor: inconclusive

Results for CCC(C)(C)C1CCC2(CC1)NC(=O)N(CC(=O)N(C)Cc1ccc3c(c1)OCCO3)C2=O (stereo not given) ?
Pf growth 48h: inconclusive; Pf growth 96h: -88%; HCV inhibitor: 13µM*

What do the screens show for `CCOc1ccc(CCNC(=O)COC(=O)c2[nH]c(C)c(C(C)=O)c2C)cc1OCC`?
VACV Venus inh: -17%; VACV mCherry inh: 7%

What do the screens show for `Cc1nc(CS(=O)(=O)c2ccccc2)cc(N2CCN(c3ccccc3F)CC2)n1`?
VACV Venus inh: 1%; Pf growth 48h: -8%; VACV mCherry inh: -2%; Pf growth 96h: -2%; HCV inhibitor: inconclusive

How did COC(=O)C1=CN(C(C)c2ccccc2)C=C(C(=O)OC)C1c1cc(OC)c(OC)c(OC)c1 (stereo not given) do in these assays?
VACV Venus inh: -2%; Pf growth 48h: 1.5µM*; VACV mCherry inh: 26%; NS1 function inh: 17%; Pf growth 96h: 33%; HCV inhibitor: -15%

What do the screens show for `Cc1cc(NC(=O)CCC(=O)N(CCc2ccccc2)C(C(=O)NC2CCCC2)c2ccco2)no1` (stereo not given)?
VACV Venus inh: -6%; Pf growth 48h: inconclusive; VACV mCherry inh: -14%; NS1 function inh: -35%; HCV inhibitor: 1%

How did COC(=O)c1ccccc1NC(=O)CN1CCC(n2nnc3cc(F)ccc32)CC1 do in these assays?
VACV Venus inh: -1%; Pf growth 48h: inconclusive; VACV mCherry inh: -18%; NS1 function inh: -6%; HCV inhibitor: 4%

What do the screens show for `CC(C)(C)c1nc(SCC(=O)Nc2nc3c(s2)CCCC3)c2ccccc2n1`?
VACV Venus inh: 22%; Pf growth 48h: 1.2µM*; VACV mCherry inh: inconclusive; NS1 function inh: -10%; Pf growth 96h: inconclusive; HCV inhibitor: inconclusive

What do the screens show for `CCOc1cc(C(=S)N2CCCCC2)ccc1OS(=O)(=O)c1ccc(Cl)cc1`?
Pf growth 48h: inconclusive; NS1 function inh: 2%; Pf growth 96h: 88%; HCV inhibitor: inconclusive

How did CCOC(=O)C[n+]1c(C)ccc2c1CCC2 do in these assays?
Pf growth 48h: -6%; NS1 function inh: 7%; Pf growth 96h: 8.3µM*; HCV inhibitor: -11%

What do the screens show for `CCOC(=O)c1sc(N)c(C(=O)OC)c1C`?
VACV Venus inh: -17%; Pf growth 48h: 81%; VACV mCherry inh: -18%; NS1 function inh: -11%; Pf growth 96h: 22%; HCV inhibitor: 19%

How did CN(CC(=O)Nc1ccc(F)cc1)C(=O)c1ccc(-c2ccc(F)cc2)o1 do in these assays?
VACV Venus inh: -24%; VACV mCherry inh: -8%

What do the screens show for `CCOC(=O)CN1N=C(c2ccc(Cl)cc2)CCC1=O`?
VACV Venus inh: -9%; Pf growth 48h: 9%; VACV mCherry inh: inactive; NS1 function inh: 0%; Pf growth 96h: 13µM*; HCV inhibitor: -17%

Results for COc1cc(OC)cc(C(=O)NC(c2ccccc2)c2ccccc2)c1 ?
Pf growth 48h: inconclusive; NS1 function inh: 9%; Pf growth 96h: 12µM*; HCV inhibitor: -7%

What do the screens show for `CCCCn1c(N)c(N(Cc2ccccc2OC)C(=O)c2c(CC)noc2C)c(=O)[nH]c1=O`?
VACV Venus inh: -11%; Pf growth 48h: -9%; VACV mCherry inh: -13%; NS1 function inh: 3%; Pf growth 96h: -10%; HCV inhibitor: 16%

How did CN=C(Nc1ccc(C)c(C)c1)SC1CC(=O)N(c2ccc(OC)cc2)C1=O (stereo not given) do in these assays?
VACV Venus inh: -15%; Pf growth 48h: 12µM*; VACV mCherry inh: inactive; NS1 function inh: -1%; Pf growth 96h: 47%; HCV inhibitor: 4%

How did COc1cc(-c2nc3cc(C)ccn3c2NC2CCCCC2)ccc1-c1ccc(C(C)=O)cc1 do in these assays?
VACV Venus inh: inconclusive; Pf growth 48h: 5.2µM*; VACV mCherry inh: -17%; Pf growth 96h: 10µM*; HCV inhibitor: inconclusive
